About 7,900 targets were measured; listed, in parts, are those with a hit and a random draw of the rest. About 0.6% of all pairs of compound and target were hits. A number with no mark means an inactive call.

UniProt Q9BZM6, sequence (Q9BZM6 whole entry, looked up): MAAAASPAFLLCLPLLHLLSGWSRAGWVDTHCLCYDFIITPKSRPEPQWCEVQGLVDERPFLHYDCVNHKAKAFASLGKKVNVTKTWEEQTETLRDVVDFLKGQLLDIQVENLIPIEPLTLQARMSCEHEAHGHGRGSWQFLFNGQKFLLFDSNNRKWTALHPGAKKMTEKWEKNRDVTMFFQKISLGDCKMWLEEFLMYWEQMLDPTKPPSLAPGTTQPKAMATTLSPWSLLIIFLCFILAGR
UniProt P0CG48, sequence (P0CG48 whole entry, looked up): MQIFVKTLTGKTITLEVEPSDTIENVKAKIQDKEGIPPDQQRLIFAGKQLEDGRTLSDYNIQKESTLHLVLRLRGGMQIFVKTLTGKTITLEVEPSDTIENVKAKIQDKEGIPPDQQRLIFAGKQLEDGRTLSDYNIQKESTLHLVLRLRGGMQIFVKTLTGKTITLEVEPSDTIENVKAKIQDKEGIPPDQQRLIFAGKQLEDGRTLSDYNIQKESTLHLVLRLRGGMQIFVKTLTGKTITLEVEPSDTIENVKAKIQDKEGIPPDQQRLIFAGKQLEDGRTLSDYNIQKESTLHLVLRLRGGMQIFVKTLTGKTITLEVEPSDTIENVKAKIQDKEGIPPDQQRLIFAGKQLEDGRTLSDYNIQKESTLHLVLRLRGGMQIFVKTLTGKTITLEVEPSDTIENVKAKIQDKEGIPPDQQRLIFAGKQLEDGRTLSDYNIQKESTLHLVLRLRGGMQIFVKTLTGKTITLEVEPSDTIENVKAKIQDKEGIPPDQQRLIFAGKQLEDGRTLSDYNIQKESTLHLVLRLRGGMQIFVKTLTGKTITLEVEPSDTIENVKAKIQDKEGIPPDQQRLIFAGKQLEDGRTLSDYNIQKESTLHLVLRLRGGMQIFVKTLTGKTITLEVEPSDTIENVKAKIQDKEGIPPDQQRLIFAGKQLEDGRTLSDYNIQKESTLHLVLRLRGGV
UniProt P54578, sequence (P54578 whole entry, looked up): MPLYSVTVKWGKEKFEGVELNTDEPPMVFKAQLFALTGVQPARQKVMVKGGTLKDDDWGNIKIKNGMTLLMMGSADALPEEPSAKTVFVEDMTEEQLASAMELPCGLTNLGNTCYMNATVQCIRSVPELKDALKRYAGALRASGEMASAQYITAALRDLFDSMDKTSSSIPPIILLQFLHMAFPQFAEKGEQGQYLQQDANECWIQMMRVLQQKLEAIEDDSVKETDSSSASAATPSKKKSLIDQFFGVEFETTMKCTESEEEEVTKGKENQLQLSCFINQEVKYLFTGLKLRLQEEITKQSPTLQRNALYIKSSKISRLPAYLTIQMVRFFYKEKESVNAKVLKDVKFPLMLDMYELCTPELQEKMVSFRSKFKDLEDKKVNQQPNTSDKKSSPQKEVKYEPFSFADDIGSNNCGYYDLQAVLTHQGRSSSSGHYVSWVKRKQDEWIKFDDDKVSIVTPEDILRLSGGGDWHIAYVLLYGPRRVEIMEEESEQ
UniProt O15213, sequence (O15213 whole entry, looked up): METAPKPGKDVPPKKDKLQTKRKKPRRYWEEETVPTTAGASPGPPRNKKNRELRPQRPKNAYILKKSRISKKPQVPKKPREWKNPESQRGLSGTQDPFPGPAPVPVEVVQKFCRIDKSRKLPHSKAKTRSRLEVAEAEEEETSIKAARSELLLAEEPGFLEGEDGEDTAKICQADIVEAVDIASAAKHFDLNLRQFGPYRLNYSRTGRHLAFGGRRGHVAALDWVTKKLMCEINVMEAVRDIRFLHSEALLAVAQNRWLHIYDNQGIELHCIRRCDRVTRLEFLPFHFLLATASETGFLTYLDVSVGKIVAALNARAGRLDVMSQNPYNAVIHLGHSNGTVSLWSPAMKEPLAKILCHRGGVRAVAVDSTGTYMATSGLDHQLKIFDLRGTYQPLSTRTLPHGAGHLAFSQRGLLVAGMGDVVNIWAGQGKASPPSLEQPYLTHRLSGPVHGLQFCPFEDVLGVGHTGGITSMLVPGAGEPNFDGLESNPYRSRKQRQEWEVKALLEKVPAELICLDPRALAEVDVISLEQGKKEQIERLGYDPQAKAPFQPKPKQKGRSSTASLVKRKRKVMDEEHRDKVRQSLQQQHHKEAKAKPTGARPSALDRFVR
UniProt Q6NXR4, sequence (Q6NXR4 whole entry, looked up): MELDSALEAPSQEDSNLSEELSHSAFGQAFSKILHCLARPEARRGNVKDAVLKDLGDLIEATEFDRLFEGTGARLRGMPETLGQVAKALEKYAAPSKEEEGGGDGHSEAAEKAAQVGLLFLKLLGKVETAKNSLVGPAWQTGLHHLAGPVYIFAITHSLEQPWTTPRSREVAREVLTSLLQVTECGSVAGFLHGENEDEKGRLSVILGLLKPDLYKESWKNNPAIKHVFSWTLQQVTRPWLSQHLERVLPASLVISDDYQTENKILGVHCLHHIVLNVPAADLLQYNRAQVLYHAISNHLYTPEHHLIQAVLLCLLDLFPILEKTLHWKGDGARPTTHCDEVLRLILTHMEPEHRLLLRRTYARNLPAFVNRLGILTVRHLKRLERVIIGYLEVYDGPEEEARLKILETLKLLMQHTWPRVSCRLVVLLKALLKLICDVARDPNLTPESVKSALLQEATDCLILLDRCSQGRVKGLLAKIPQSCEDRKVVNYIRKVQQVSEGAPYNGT
UniProt Q96ET8, sequence (Q96ET8 whole entry, looked up): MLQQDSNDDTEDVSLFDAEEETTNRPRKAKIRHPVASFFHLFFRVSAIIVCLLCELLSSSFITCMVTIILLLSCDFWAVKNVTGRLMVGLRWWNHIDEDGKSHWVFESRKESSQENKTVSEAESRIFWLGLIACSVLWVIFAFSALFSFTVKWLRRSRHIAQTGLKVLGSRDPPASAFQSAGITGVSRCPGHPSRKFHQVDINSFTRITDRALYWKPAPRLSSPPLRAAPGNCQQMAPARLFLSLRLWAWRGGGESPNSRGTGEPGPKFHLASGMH
UniProt O94967, sequence (O94967 whole entry, looked up): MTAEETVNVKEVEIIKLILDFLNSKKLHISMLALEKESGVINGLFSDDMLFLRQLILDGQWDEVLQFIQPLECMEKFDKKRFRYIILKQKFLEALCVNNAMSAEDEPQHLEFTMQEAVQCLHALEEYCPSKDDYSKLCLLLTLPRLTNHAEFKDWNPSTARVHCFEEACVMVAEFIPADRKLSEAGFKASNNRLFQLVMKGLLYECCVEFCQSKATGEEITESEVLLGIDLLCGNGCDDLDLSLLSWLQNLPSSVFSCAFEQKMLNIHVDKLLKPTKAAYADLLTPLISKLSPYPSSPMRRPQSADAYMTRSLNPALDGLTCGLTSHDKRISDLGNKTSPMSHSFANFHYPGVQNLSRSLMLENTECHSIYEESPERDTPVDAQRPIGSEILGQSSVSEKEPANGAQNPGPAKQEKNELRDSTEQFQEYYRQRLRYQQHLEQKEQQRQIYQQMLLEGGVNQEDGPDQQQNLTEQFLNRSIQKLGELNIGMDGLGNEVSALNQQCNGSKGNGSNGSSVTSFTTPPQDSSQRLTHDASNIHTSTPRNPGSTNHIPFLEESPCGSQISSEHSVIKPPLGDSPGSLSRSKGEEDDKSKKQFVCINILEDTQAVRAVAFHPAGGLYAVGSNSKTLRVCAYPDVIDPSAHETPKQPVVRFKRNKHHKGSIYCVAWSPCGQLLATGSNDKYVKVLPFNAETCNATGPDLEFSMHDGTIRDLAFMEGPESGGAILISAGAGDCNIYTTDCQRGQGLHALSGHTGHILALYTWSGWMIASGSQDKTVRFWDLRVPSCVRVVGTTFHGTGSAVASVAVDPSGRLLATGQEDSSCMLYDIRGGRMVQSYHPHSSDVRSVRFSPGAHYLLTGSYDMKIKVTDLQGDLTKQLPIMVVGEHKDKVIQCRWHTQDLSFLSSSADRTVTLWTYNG
UniProt O95857, sequence (O95857 whole entry, looked up): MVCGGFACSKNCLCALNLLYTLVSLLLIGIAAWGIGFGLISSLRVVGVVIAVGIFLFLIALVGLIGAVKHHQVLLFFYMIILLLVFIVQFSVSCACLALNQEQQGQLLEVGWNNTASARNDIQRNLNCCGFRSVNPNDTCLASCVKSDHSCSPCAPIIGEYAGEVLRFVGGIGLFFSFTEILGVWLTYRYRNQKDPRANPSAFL
UniProt O60784, sequence (O60784 whole entry, looked up): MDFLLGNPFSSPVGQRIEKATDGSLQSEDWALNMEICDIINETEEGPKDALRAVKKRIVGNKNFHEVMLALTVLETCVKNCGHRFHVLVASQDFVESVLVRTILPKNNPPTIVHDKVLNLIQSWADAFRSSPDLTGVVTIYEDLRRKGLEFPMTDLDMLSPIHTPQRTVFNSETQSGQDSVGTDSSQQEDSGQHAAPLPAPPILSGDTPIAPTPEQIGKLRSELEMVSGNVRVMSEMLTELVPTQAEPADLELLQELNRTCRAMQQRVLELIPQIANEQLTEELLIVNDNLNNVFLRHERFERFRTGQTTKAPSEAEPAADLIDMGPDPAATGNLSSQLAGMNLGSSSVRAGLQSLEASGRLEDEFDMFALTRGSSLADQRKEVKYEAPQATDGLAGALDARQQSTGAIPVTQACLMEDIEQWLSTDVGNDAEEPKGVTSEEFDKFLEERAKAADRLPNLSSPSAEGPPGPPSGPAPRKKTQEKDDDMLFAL
UniProt Q9C035, sequence (Q9C035 whole entry, looked up): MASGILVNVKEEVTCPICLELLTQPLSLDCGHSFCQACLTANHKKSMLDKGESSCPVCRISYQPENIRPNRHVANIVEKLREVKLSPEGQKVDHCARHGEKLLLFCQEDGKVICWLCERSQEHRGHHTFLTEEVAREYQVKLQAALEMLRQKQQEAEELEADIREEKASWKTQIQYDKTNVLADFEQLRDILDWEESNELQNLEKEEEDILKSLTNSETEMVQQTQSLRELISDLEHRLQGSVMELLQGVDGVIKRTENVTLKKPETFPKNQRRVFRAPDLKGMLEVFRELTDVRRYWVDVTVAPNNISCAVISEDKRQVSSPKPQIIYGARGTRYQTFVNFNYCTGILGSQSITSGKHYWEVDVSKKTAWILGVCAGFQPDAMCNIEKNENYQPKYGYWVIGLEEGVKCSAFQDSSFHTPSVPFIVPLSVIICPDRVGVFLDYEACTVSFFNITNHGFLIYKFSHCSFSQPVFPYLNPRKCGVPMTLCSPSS

Compound in one experiment: CC1=C2C(=CC=C1)N=C(N(C2=O)C3=CC=CC=C3C)CN4C=NC5=C(N=CN=C54)N
The experiment can be described thus: log2 fold change, soluble protein after heating vs DMSO (PISA); higher = thermal stabilisation; K562 cells, 10 uM, 30 min; active = over 0.2 and 3.5 SD of the protein, either way, in both replicates (recomputed). The method in brief:
(§1)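 Values are thermal stability changes relative to control samples and are taken from duplicates. They are stated as log2 fold changes. Before quantification by TMTpro 16plex LC-MS/MS with equalised channel sums, K562 cells at 2×10^6 cells/mL were treated with 10 μM compound for 30 min, heated in aliquots for 3 min across 48°C-58°C, pooled, extracted in PBS with 0.5% NP-40 at 4°C, and centrifuged at 21,000xg for 90 min to give the soluble supernatant.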
With ULBP1 (UniProt Q9BZM6), the log2 fold change was -0.001.

In the case of USP25 isoform 3 (UniProt Q9UHP3), the log2 fold change is 0.068.

For TMEM70 (UniProt Q9BUB7), the log2 fold change was 0.057.

Take TMTC3 (UniProt Q6ZXV5): the log2 fold change is 0.011.

On to TTI2 (UniProt Q6NXR4), for which the log2 fold change was 0.031.

WDR46, A0A0G2JJL1: the log2 fold change was -0.546.

Consider USP9X (UniProt Q93008), for which the log2 fold change was 0.057.

Take UBC (UniProt P0CG48): the log2 fold change is 0.058.

Consider TXNRD1 isoform 7 (UniProt Q16881), for which the log2 fold change was 0.138.

Regarding TTC26, the log2 fold change is 0.02.

As to TVP23C (UniProt Q96ET8), the log2 fold change is 0.041.

With UBE2S (UniProt Q16763), the log2 fold change was 0.106.

In the case of TOM1L2 (UniProt Q6ZVM7), the log2 fold change is 0.101.

On to TMEM41A (UniProt Q96HV5), for which the log2 fold change was 0.06.

TTC33 (UniProt Q6PID6): the log2 fold change was 0.073.

As for WARS1 (UniProt G3V277), the log2 fold change was 0.283.

Turning to WDR46 (UniProt O15213), the log2 fold change was -0.302.

In the case of TSPAN13 (UniProt O95857), the log2 fold change was 0.639 (active).

Consider WDR47 (UniProt O94967), for which the log2 fold change is -0.042.

On to U2AF1L5 (UniProt P0DN76), for which the log2 fold change was -0.075.

With TP53BP1 isoform 2 (UniProt Q12888), the log2 fold change is 0.025.

Turning to TRIM5 (UniProt Q9C035), the log2 fold change is 0.023.

Turning to TOM1 isoform 2 (UniProt O60784), the log2 fold change is -0.074.

With TRMT2A (UniProt Q8IZ69), the log2 fold change was -0.026.

As to USP14 (UniProt P54578), the log2 fold change is 0.046.

Compound in the next experiment: Cc1sc2c(c1C)C(c1ccc(Cl)cc1)=N[C@@H](CC(=O)OC(C)(C)C)c1nnc(C)n1-2
The description is as above. The method in brief: as §1
With ULBP1 (UniProt Q9BZM6), the log2 fold change was -0.036.

As for TMEM268 isoform 3 (UniProt Q5VZI3), the log2 fold change is 0.151.

Take USP25 isoform 3 (UniProt Q9UHP3): the log2 fold change was -0.007.

Regarding TMEM70 (UniProt Q9BUB7), the log2 fold change is -0.05.

Consider TMTC3 (UniProt Q6ZXV5), for which the log2 fold change is -0.034.

For the target TTI2 (UniProt Q6NXR4), the log2 fold change is 0.028.

For WDR46, A0A0G2JJL1, the log2 fold change is 0.303.

In the case of UBAP2L (UniProt F8W726), the log2 fold change was 0.046.

For the target USP9X (UniProt Q93008), the log2 fold change is 0.012.

In the case of UBE3B (UniProt Q7Z3V4), the log2 fold change is -0.214.

With TRIQK (UniProt Q629K1), the log2 fold change was -0.052.

As to UBC (UniProt P0CG48), the log2 fold change is -0.019.

For TTC26, the log2 fold change was 0.198.

With TOM1 (UniProt O60784), the log2 fold change was 0.039.

On to TVP23C (UniProt Q96ET8), for which the log2 fold change was 0.029.

Take TMEM179B (UniProt Q7Z7N9): the log2 fold change is 0.005.

Take UBE2S (UniProt Q16763): the log2 fold change is 0.

Regarding TSC2 (UniProt P49815), the log2 fold change is -0.044.

With TMEM41A (UniProt Q96HV5), the log2 fold change is -0.08.

Regarding WARS1 (UniProt G3V277), the log2 fold change is 0.076.

With WDR46 (UniProt O15213), the log2 fold change is 0.246.

UTP20 (UniProt O75691): the log2 fold change was 0.034.

TSPAN13 (UniProt O95857): the log2 fold change was 0.076.

With WDR47 (UniProt O94967), the log2 fold change was -0.031.

Take U2AF1L5 (UniProt P0DN76): the log2 fold change was 0.057.

As to TP53BP1 isoform 2 (UniProt Q12888), the log2 fold change was 0.001.

Turning to TRIM5 (UniProt Q9C035), the log2 fold change is 0.155.

On to XRCC1 (UniProt P18887), for which the log2 fold change is 0.07.

In the case of TOM1 isoform 2 (UniProt O60784), the log2 fold change was 0.046.

On to TRMT2A (UniProt Q8IZ69), for which the log2 fold change was 0.1.

For USP14 (UniProt P54578), the log2 fold change was -0.028.

Compound in another experiment: c1ccc([C@@H]2C[C@H]2NC2CCNCC2)cc1
The description is as above. The essentials: as §1
ULBP1 (UniProt Q9BZM6): the log2 fold change is -0.038.

Regarding TMEM268 isoform 3 (UniProt Q5VZI3), the log2 fold change was 0.063.

Regarding USP25 isoform 3 (UniProt Q9UHP3), the log2 fold change was -0.007.

With TMEM70 (UniProt Q9BUB7), the log2 fold change was -0.002.

Take TMTC3 (UniProt Q6ZXV5): the log2 fold change is 0.005.

TTI2 (UniProt Q6NXR4): the log2 fold change was 0.041.

As to TMEM104 (UniProt Q8NE00), the log2 fold change is 0.24.

USP9X (UniProt Q93008): the log2 fold change was -0.007.

UBE3B (UniProt Q7Z3V4): the log2 fold change was 0.172.

For the target TRIQK (UniProt Q629K1), the log2 fold change is 0.048.

UBC (UniProt P0CG48): the log2 fold change was -0.061.

In the case of TVP23C (UniProt Q96ET8), the log2 fold change is 0.086.

TMEM179B (UniProt Q7Z7N9): the log2 fold change was -0.024.

In the case of UBE2S (UniProt Q16763), the log2 fold change was 0.013.

As for TSC2 (UniProt P49815), the log2 fold change was 0.317.

With TOM1L2 (UniProt Q6ZVM7), the log2 fold change was -0.001.

TTC33 (UniProt Q6PID6): the log2 fold change is 0.019.

Turning to WDR46 (UniProt O15213), the log2 fold change was -0.005.

Turning to TSPAN13 (UniProt O95857), the log2 fold change was 0.018.

Turning to WDR47 (UniProt O94967), the log2 fold change is 0.078.

For TP53BP1 isoform 2 (UniProt Q12888), the log2 fold change was 0.032.

On to TRIM5 (UniProt Q9C035), for which the log2 fold change is -0.004.

Take VDAC1 (UniProt C9JI87): the log2 fold change is 0.137.

In the case of XRCC1 (UniProt P18887), the log2 fold change is 0.062.

For the target TOM1 isoform 2 (UniProt O60784), the log2 fold change was 0.008.

In the case of TRMT2A (UniProt Q8IZ69), the log2 fold change was 0.058.

Take USP14 (UniProt P54578): the log2 fold change was -0.025.

The values are drawn from the supplement of paper PMC10849652.
